Earlier results on 26 molecules are cited in PubChem BioAssay AID977610.

Hit rate of the full screen: of about 3,600 compounds, about 3,600 (100%) were called active. The limit is not given here; nearly all actives have Ki up to about 18000 µM. So high a share suggests a set chosen from earlier hits. Some of the results follow. Where a SMILES comes first, the peptide text is derived from it. Residues, ends and D or L forms follow the SMILES beside them. Peptide text beside a SMILES is read from it. The star is where a group is joined. Bz = O=C(c1ccccc1)*

This series can be described thus: PubChem AID 977610. The note with it: PDB protein-ligand complexes, literature Ki.

On to `CC(C)C[C@H](N)C(=O)N[C@@H](CS)C(=O)N[C@@H](CO)C(=O)N[C@@H](CC(=O)O)C(=O)N[C@@H](CCCN=C(N)N)C(=O)NCC(=O)N[C@@H](CS)C(=O)N[C@@H](CCC(=O)O)C(=O)N[C@@H](CC(N)=O)C(=O)N[C@@H](CCCN=C(N)N)C(=O)N[C@@H](Cc1c[nH]c2ccccc12)C(=O)N[C@@H](CS)C(=O)N[C@@H](CCCCN)C(N)=O` (H-LCSDRGCENRWCK-NH2), for which, for the setting “protein: urokinase-type plasminogen activator (uPA), PDB entry 4mnx”, the Ki (in general, the dissociation constant of the complex between target and ligand, obtained from inhibition or displacement) is 17.7 µM (active).

Take `NCCCC[C@H](NC(=O)[C@H](CCCN=C(N)N)NC(=O)[C@H](CC(N)=O)NC(=O)[C@H](CCC(=O)O)NC(=O)[C@H](CS)NC(=O)CNC(=O)[C@H](CCCN=C(N)N)NC(=O)[C@H](CC(=O)O)NC(=O)[C@H](Cc1c[nH]c2ccccc12)NC(=O)[C@H](CS)NC(=O)[C@@H](N)CCC(N)=O)C(=O)N[C@@H](CS)C(=O)N[C@@H](CC(N)=O)C(N)=O` (H-QCWDRGCENRKCN-NH2): the Ki (protein: urokinase-type plasminogen activator (uPA), PDB entry 4mnw) is 1.72 µM (active).

Turning to `C#C[C@@H]1N[C@@H](C)[C@@H](O)[C@H]1O`, the inhibition constant (Ki) (protein: Alpha-L-fucosidase Fuc2970, PDB entry 4pct) was 0.07 µM (active).

On to `NC(N)NCCCNC(=O)[C@@H]1CCCCN1C(=O)[C@@H](CC1CCCCC1)NCC(=O)O`, for which the inhibitory constant (Ki) (protein: bovine trypsin, PDB entry 1k1o) was 0.675 µM (active).

Turning to `Nc1[nH]c(=S)nc2[nH]ncc12`, the inhibition constant (Ki) (protein: PDE10A2, PDB entry 4lkq) is 450 µM (active).

Turning to `NC(N)NCCCC[C@H](N)[P+](O)(O)O`, the inhibition constant (Ki) (protein: M1 family aminopeptidase, PDB entry 4k5l) is 11 µM (active).

With `NC(N)NCCC[C@H](N)[P+](O)(O)O`, for the setting “protein: M1 family aminopeptidase, PDB entry 4k5m”, the Ki was 193 µM (active).

For `C[C@@H]1N[C@@H](C#Cc2ccccc2)[C@H](O)[C@@H]1O`, the Ki (protein: Alpha-L-fucosidase Fuc2970, PDB entry 4pcs) is 0.014 µM (active).

As to `C[C@H](NC(=O)[C@H](C)NC(=O)[C@H](Cc1cc(-c2ccc(-c3cccc(Cl)c3)cc2)no1)C[P+](O)(O)c1ccc(Br)cc1)C(N)=O`, the Ki (protein: Macrophage metalloelastase (F171D mutation), PDB entry 4gr0) is 0.00028 µM (active).

On to `C[C@H](NC(=O)[C@H](C)NC(=O)[C@H](Cc1cc(-c2ccccc2)no1)C[P+](O)(O)c1ccc(Br)cc1)C(N)=O`, for which the Ki (protein: Macrophage metalloelastase (F171D mutation), PDB entry 4gr8) is 0.0147 µM (active).

Turning to `N=Cc1nc(N2CCOCC2)nc(N(Cc2ccc(Cl)cc2)C2CCCCC2)n1`, under “protein: CATHEPSIN L1, PDB entry 4axm”, the Ki is 0.013 µM (active).

`C[C@H](NC(=O)[C@H](CO)N[C@H](O)CSCCNC(=O)CCNC(=O)[C@H](O)C(C)(C)CO[P+](O)(O)O[P+](O)(O)OCc1oc(-n2cnc3c(N)ncnc32)c(O)c1O[P+](O)(O)O)C(=O)N[C@@H](CO)C(=O)N[C@@H](CCC(=O)O)C(=O)O`: the inhibition constant Ki (protein: N-terminal acetyltransferase A complex subunit nat1, PDB entry 4kvm) is 8.9 µM (active).

In the case of `CC(C)C[C@H](NC(=O)[C@@H](NC(=O)CNC(=O)c1ccccc1)C(C)C)C(=O)N[C@@H](CCCCN)C(=O)N[C@@H](CCC(=O)O)C(=O)N[C@@H](Cc1ccc(O)cc1)C(=O)NCC(=O)N[C@H](C(=O)O)C(C)C` (Bz-GVLKEYGV-OH), where the note is “protein: NAD-DEPENDENT PROTEIN DEACYLASE SIRTUIN-5, MITOCHONDRIAL zebrafish Sirtuin 5, PDB entry 4uub”, the Ki is 17.2 µM (active).

H-PKSFLV-OH: the inhibition constant (Ki) (protein: LSD1-CoREST complex, PDB entry 3zmu) is 49.6 µM (active).

Take H-PLSFLV-OH: the Ki (protein: LSD1-CoREST complex, PDB entry 3zmv) is 55 µM (active).

On to H-PTSII-OH, for which the Ki (protein: CFTR Associated Ligand (CAL) PDZ domain, PDB entry 4joh) is 450 µM (active).

With `CC[C@H](C)[C@H](NC(=O)[C@@H](NC(=O)[C@H](CO)NC(=O)[C@@H](N)CC(=O)O)[C@@H](C)CC)C(=O)O` (H-DSII-OH), under “protein: CFTR Associated Ligand (CAL) PDZ domain, PDB entry 4k72”, the Ki was 1000 µM (active).

As for `O=[N+]([O-])c1ccc(NNC(=S)Nc2ccc(F)cc2)c([N+](=O)[O-])c1`, the Ki (protein: GTPase HRas(T35S mutant), PDB entry 2lwi) is 773 µM (active).

Regarding `CCCCCCc1cccc(NC(=O)[C@H](N)CC[P+](O)(O)O)c1`, the Ki (protein: Lipid G protein-Coupled Receptor, PDB entry 3v2w) is 0.077 µM (active).

For `NC(=O)CN[C@@H](C(=O)N1CC[C@H]1C(=O)NCc1ccc(C(N)N)cc1)C1CCCCC1`, the inhibition constant Ki (protein: THROMBIN, PDB entry 4bao) was 0.00429 µM (active).

`NC(N)c1ccc(CNC(=O)[C@@H]2CCN2C(=O)[C@H](NCC(=O)O)C2CCCCC2)cc1`: the Ki (protein: THROMBIN, PDB entry 4bah) was 0.00201 µM (active).

With `CN(C)C(=O)CN[C@@H](C(=O)N1CC[C@H]1C(=O)NCc1ccc(C(N)N)cc1)C1CCCCC1`, the Ki (protein: THROMBIN, PDB entry 4bam) was 0.00114 µM (active).

Take `C[C@@H](O)[C@H](N)C(=O)NS(=O)(=O)c1cccc(-c2ccc3[nH]ncc3c2)c1`: the Ki (protein: Threonine--tRNA ligase, cytoplasmic, PDB entry 4hwt) was 50 µM (active).

Turning to `Cc1cc(-c2nn(C(C)C)c3ncnc(N)c23)cc2ccc(OCc3ccccc3)nc12`, where the note is “protein: Mitogen-activated protein kinase 1 (Q103A, C164L mutant), Rat Erk2, PDB entry 4n4s”, the inhibition constant (Ki) is 0.133 µM (active).

Regarding `CC(=O)NCCCC[C@H](NC(=O)[C@H](CCCN=C(N)N)NC(=O)[C@H](Cc1cnc[nH]1)NC(=O)[C@@H](N)CCCN=C(N)N)C(=O)N[C@H](C(=O)O)C(C)C` (H-RHRK(Ac)V-OH), the Ki (protein: Bromodomain-PHD Finger Module of Human Transcriptional Co-Activator CBP, PDB entry 4n3w) is 315 µM (active).

Turning to `OC[C@@H]1[C@@H](O[C@@H]2O[C@H](CO)[C@@H](O)[C@H](O)[C@@H]2O)[C@H](O)[C@H](O)c2nccn21`, the inhibitory constant (Ki) reads like this: (protein: GH26 beta-mannanase CjMan26C from Cellvibrio japonicus, PDB entry 4cd5) 0.194 µM (active); (protein: GH113 beta-mannanase AaManA from Alicyclobacillus acidocaldarius, PDB entry 4cd8) 1300 µM (active).
